In the library only some 19% were active in any assay of this set; here they are far more common.
DT40 TDP1 no CPT – qHTS for Inhibitors of human tyrosyl-DNA phosphodiesterase 1 (TDP1): qHTS in cells in absence of CPT; DT40 Tdp1-/- hTDP1 cells, no CPT, ATP luminescence, 48 h; Potency, µM (series often up to 46.2 µM), actives largely listed as inhibitors; 420,000 tested, 15% active; AID 686978, 2013; also: nearly all actives have a fitted effect of over 55% in size
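Stably hTDP1-transfected Tdp1-null chicken DT40 cells were treated with library compounds minus camptothecin and grown for at least 48 hr at 37 °C, after which cellular ATP was quantified by luminescence.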
HT1080 IDH1KD tx – toxicity to HT-1080 IDH1 knockdown cells (counter line). HT-1080 IDH1 knockdown viability, ATP luminescence, 48 h. Potency, µM (titrated, usually from 46.1 µM), hits mostly cytotoxic. 360,000 tested, 2% active. AID 686971
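Using the IDH1-knockdown HT-1080 line run in the same batch and compound series as the NT line, viability after 48 h at 37 °C was determined by CellTiter-Glo luminescence and expressed as % activity.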
HT1080NT lethal – kills 2HG-producing HT-1080-NT fibrosarcoma cells. HT-1080-NT fibrosarcoma viability, CellTiter-Glo ATP luminescence, 48 h. Potency, µM (titrated, usually from 46.1 µM), usual class: cytotoxic. 360,000 tested, 1.6% active;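 also: NT is the 2HG producing partner of a matched IDH1 knockdown line; nearly all actives have a fitted effect of over 55% in size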
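Viability of the 2HG-overproducing fibrosarcoma line after 48 hours of compound exposure at 37 degrees C was determined by luminescence with CellTiter-Glo, and concentration-effect curves were then fitted and categorized.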
TDP1 cell CPT – DT40-hTDP1 cell growth loss with CPT. chicken DT40 Tdp1-/-;hTDP1 cells + 20 nM CPT, ATP luminescence, 48 h. Potency, µM (top dose mostly 46.2 µM), hits mostly inhibitors. 420,000 tested, 12% active. AID 686979; also: nearly all actives have a fitted effect of over 55% in size
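Chicken DT40 Tdp1-/- cells stably complemented with human TDP1 were seeded at 400 cells/well in medium containing 20 nM camptothecin, exposed to pin-transferred compounds, and grown at 37 °C for at least 48 hr. Viability was read as ATP luminescence.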
IL-1B inflam inh – inflammasome signaling inhibition, IL-1 beta readout; THP-1 LPS/ATP IL-1B secretion, AlphaLISA, 16 h; active compounds read low; activity change, % at 57.5 µM; 360,000 tested, 4.7% active; in the data active = activity change below about -50%; inconclusive = mostly about -30% to -49%
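THP-1 cells pretreated 1 hr with compounds (up to 57.5 uM final), then stimulated with LPS (250 ng/mL final) plus ATP (1.25 mM final); secreted IL-1B measured by AlphaLISA after 16 hr, decreased signal indicating inhibition.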
Large screens that a line does not name were inactive. Unless noted, calls follow the shape of the dose curve; as a rule, active = well fitted curve in the direction sought with a large enough effect; inconclusive = small, poorly fitted or top-dose-only effect, or another doubt; inactive = no such curve, though single readings can be large; an effect the other way counts as inactive or inconclusive.

CC[C@]12c3[nH]c4ccccc4c3CCN1C(=O)C(CC(=O)NCCCOC)C[C@@H]2C(=O)N1CCN(C(=O)C2CC2)CC1 (some centres undefined)	none
COc1ccc(C2CC(c3cccs3)=NN2C(=O)CSc2nc3c(cnn3-c3ccccc3)c(=O)[nH]2)cc1 (centres undefined)	DT40 TDP1 no CPT inconclusive, TDP1 cell CPT inconclusive
COc1ccc(CCNC(=O)c2cccc(Nc3nc4ccccc4nc3-n3nc(C)cc3C)c2)cc1OC	DT40 TDP1 no CPT 4.6µM, TDP1 cell CPT 5.2µM (no result: HT1080 IDH1KD tx, HT1080NT lethal, IL-1B inflam inh)
Cn1nnc2cc(NC(=O)Nc3ccccc3F)ccc21	DT40 TDP1 no CPT 16µM, TDP1 cell CPT inconclusive, IL-1B inflam inh inconclusive
COc1ccc(OC)c(NC(=O)Nc2nnc([C@@H]3O[C@H](CO)[C@@H](O)[C@H]3O)s2)c1	none
COC(=O)c1sc(NC(=O)C2c3ccccc3Oc3ccccc32)c(C(=O)OC)c1C	DT40 TDP1 no CPT inconclusive, TDP1 cell CPT inconclusive
Cc1cc(Br)ccc1NC(=O)C(C)c1ccc([N+](=O)[O-])cc1 (centres undefined)	DT40 TDP1 no CPT 25.9µM, TDP1 cell CPT inconclusive
Cc1ccc(C)c(NC(=O)COc2coc(CN3CCc4ccccc4C3)cc2=O)c1	DT40 TDP1 no CPT 16µM, TDP1 cell CPT 18µM
C[C@H](CO)N1C[C@H](C)[C@@H](CN(C)S(=O)(=O)c2ccccc2)Oc2ccc(NC(=O)CCN3CCOCC3)cc2C1=O	none
CCCn1ccc2c(OCC(=O)Nc3ccc(F)cc3F)cccc2c1=O	DT40 TDP1 no CPT inconclusive, TDP1 cell CPT 16.4µM (no result: HT1080 IDH1KD tx, HT1080NT lethal, IL-1B inflam inh)
O=C(COC(=O)Cc1c(F)cccc1Cl)NNC(=O)c1ccccc1	none
CCOC(=O)c1ccc(OCC2c3cc(OC)c(OC)cc3CCN2C(=O)Cc2ccc(F)cc2)cc1 (centres undefined)	DT40 TDP1 no CPT 18µM, TDP1 cell CPT 23µM (no result: HT1080 IDH1KD tx, HT1080NT lethal, IL-1B inflam inh)
Cc1ccc2oc(-c3cc(NC(=O)c4ncn[nH]4)ccc3O)nc2c1	DT40 TDP1 no CPT inconclusive, TDP1 cell CPT inconclusive
CC(C)C(=O)NC(c1ccc(N(C)C)cc1)c1ccc2cccnc2c1O (centres undefined)	DT40 TDP1 no CPT 5.6µM, TDP1 cell CPT 4µM (no result: HT1080 IDH1KD tx, HT1080NT lethal, IL-1B inflam inh)
COc1ccc(S(=O)(=O)N2c3ccccc3OCC2c2ccccc2)cc1 (centres undefined)	DT40 TDP1 no CPT 23.1µM, HT1080 IDH1KD tx inconclusive, HT1080NT lethal inconclusive, TDP1 cell CPT 18.4µM
CCn1cc(S(=O)(=O)c2ccc(OC)cc2)c(=O)c2cc(F)c(N3CCC(C)CC3)cc21	DT40 TDP1 no CPT 26µM, TDP1 cell CPT inconclusive (no result: HT1080 IDH1KD tx, HT1080NT lethal, IL-1B inflam inh)
CC(C(=O)Nc1nccs1)c1ccc([N+](=O)[O-])cc1 (centres undefined)	none
CC(O)CNc1nc2c(c(=O)n(C)c(=O)n2C)n1Cc1cccc(Br)c1 (centres undefined)	DT40 TDP1 no CPT 14µM, TDP1 cell CPT inconclusive
CCOc1ccc(CSC2=NCCN2)cc1Cl	DT40 TDP1 no CPT 14.6µM, HT1080NT lethal inconclusive, TDP1 cell CPT inconclusive
O=C(CNC(=O)N1CC(=O)Nc2ccccc21)NCCc1ccc(Cl)cc1	none
O=S(=O)(c1cccc(C(F)(F)F)c1)N1CCC(c2cc(-c3cccc4ccccc34)n[nH]2)CC1	DT40 TDP1 no CPT inconclusive, TDP1 cell CPT 21µM
CNC(=O)C[C@H]1C(=O)N(c2ccc(OC)cc2)C[C@@H]1C	none
N#Cc1cc2c(=O)n3ccccc3nc2n(-c2nnc(SCc3ccccc3F)s2)c1=O	none (no result: HT1080 IDH1KD tx, HT1080NT lethal, IL-1B inflam inh)
CCN1CCN(C(=O)c2sc3ncnc(N4CCc5ccccc5C4)c3c2C)CC1	DT40 TDP1 no CPT inconclusive, TDP1 cell CPT inconclusive
CCc1ncc(CN2CCCCC2C(=O)Nc2ccc(Oc3ccccc3)nc2)cn1 (centres undefined)	none
COc1ccccc1NC(=O)C1=C(C)Nc2nnnn2C1c1cc(Br)c(O)c(OC)c1 (centres undefined)	none (no result: HT1080 IDH1KD tx, HT1080NT lethal, IL-1B inflam inh)
CCN(CC)C(=O)CSc1nc2cc3c(cc2c(=O)n1CCCCCC(=O)NCc1ccc(OC)cc1)OCO3	DT40 TDP1 no CPT inconclusive, TDP1 cell CPT inconclusive, IL-1B inflam inh -65
Cc1[nH]n(C2=NCCS2)c(=O)c1N=Nc1cccc(C(F)(F)F)c1	DT40 TDP1 no CPT 2.6µM, HT1080 IDH1KD tx inconclusive, HT1080NT lethal inconclusive, TDP1 cell CPT 3.7µM
COc1ccc(C(=O)NC2CCCc3ccccc32)cc1[N+](=O)[O-] (centres undefined)	DT40 TDP1 no CPT 3.7µM, HT1080 IDH1KD tx 15µM, HT1080NT lethal inconclusive, TDP1 cell CPT 5.2µM
COc1ccc(/C=C/C(=O)c2cc(F)ccc2OC(=O)c2ccccc2C)cc1OC	DT40 TDP1 no CPT 1.03µM, HT1080 IDH1KD tx 3.26µM, HT1080NT lethal 1.3µM, TDP1 cell CPT 0.92µM, IL-1B inflam inh -99.4
O=C(NCC1CC1)Nc1ccccc1	none
O=S(=O)(/N=C(\Sc1ccccc1)c1ccccc1)c1ccc(Cl)cc1	DT40 TDP1 no CPT 11µM, TDP1 cell CPT 13µM, IL-1B inflam inh -53
Cc1ccc(N=Nc2c(=O)[nH]n3c(C)cc(C)nc23)cc1	none
CSc1nc(C)cc(C)c1S(=O)(=O)c1ccccc1C	DT40 TDP1 no CPT inconclusive, TDP1 cell CPT inconclusive
OC1(CN2CCOCC2)C2CN3CCN(C2)CC1(c1ccccc1)C3 (centres undefined)	DT40 TDP1 no CPT inconclusive, TDP1 cell CPT 29µM
CCCCC(C(=O)NC1CCCC1)N(Cc1ccco1)C(=O)Cn1nnc(-c2ccc(F)cc2)n1 (centres undefined)	DT40 TDP1 no CPT 23µM, TDP1 cell CPT 23µM, IL-1B inflam inh inconclusive
COc1ccc(/C=C(/NC(=O)c2ccccc2)C(=O)N/N=C/c2ccc3c(c2)OCO3)cc1OC	HT1080NT lethal inconclusive, IL-1B inflam inh -68.6
CN1OC[C@@H]2CN(C(=O)NC3CCCCC3)[C@H](c3ccc(N4CCCCC4)cc3)C[C@@H]21	DT40 TDP1 no CPT inconclusive
CC(C)CNC(=O)C1(C)CCN1C(=O)c1ccc(C(C)(C)C)cc1 (centres undefined)	DT40 TDP1 no CPT 8.2µM, TDP1 cell CPT 10µM
CCOc1ccc(C(=O)NC2CC(=O)N(c3ccc4c(c3)OCCO4)C2)cc1 (centres undefined)	none
Cc1ccc2oc3c(c(=O)c2c1)C(c1cccc(Br)c1)N(Cc1ccco1)C3=O (centres undefined)	DT40 TDP1 no CPT 21µM, TDP1 cell CPT inconclusive
Cc1ccc(CNC(=O)CNS(=O)(=O)c2ccc3c(c2)C(C)(C)C(=O)N3C)cc1	IL-1B inflam inh inconclusive
S=C(Nc1cccc2ccccc12)NC1CCCCC1	DT40 TDP1 no CPT 16.4µM, TDP1 cell CPT inconclusive
CC(C)Cn1c(SC(C)C(=O)Nc2ccc(N3CCOCC3)cc2)nc2ccccc21 (centres undefined)	DT40 TDP1 no CPT inconclusive
CCOc1ccc(-c2c(C(=O)N/N=C/C3CC=CCC3)nnn2-c2nonc2N)cc1 (centres undefined)	none
CCOc1ncc(S(=O)(=O)N2CCN(CC)CC2)cc1C(=O)O	none
COc1cccc(C2CC(c3cccs3)=NN2C(=O)CSc2nc3ccccc3s2)c1OC (centres undefined)	DT40 TDP1 no CPT 13µM, TDP1 cell CPT 15µM
CCOC(=O)CC1OC(=O)c2cc3c(cc21)C(=O)OC3CC(=O)OCC (centres undefined)	none
Cc1cc(NC(=O)COC(=O)c2ccccc2OCCOc2ccccc2)ccc1Br	DT40 TDP1 no CPT inconclusive (no result: IL-1B inflam inh)
COc1cccc(C(=O)NNC(=S)NC2CCCCC2)c1	DT40 TDP1 no CPT inconclusive, TDP1 cell CPT 16.4µM
COc1cc2c(cc1OC)C(COc1ccc(F)cc1)N(C(=O)c1cccc(F)c1)CC2 (centres undefined)	DT40 TDP1 no CPT inconclusive, TDP1 cell CPT 16µM (no result: HT1080 IDH1KD tx, HT1080NT lethal, IL-1B inflam inh)
Cc1cccc(NC(=O)CSc2nc(C3CCCC3)nc3c2c(=O)n(C)c(=O)n3C)c1C	none (no result: HT1080 IDH1KD tx, HT1080NT lethal, IL-1B inflam inh)
